What all share (parameters): scale not given: direction of the effect not stated beside the values
The target of assay [1] is Protein translocase subunit SecA (Escherichia coli (strain K12)) (UniProt P10408). Kind of assay: Assay to Identify E. coli SecA ATPase Inhibitors. The class given is functional. The settings on record: 30 µM.
The target of assay [2] is T1, Ubiquitin-activating enzyme e1, putative (Leishmania donovani (strain BPK282A1)) (UniProt E9BSI1).
T1 sequence (whole entry): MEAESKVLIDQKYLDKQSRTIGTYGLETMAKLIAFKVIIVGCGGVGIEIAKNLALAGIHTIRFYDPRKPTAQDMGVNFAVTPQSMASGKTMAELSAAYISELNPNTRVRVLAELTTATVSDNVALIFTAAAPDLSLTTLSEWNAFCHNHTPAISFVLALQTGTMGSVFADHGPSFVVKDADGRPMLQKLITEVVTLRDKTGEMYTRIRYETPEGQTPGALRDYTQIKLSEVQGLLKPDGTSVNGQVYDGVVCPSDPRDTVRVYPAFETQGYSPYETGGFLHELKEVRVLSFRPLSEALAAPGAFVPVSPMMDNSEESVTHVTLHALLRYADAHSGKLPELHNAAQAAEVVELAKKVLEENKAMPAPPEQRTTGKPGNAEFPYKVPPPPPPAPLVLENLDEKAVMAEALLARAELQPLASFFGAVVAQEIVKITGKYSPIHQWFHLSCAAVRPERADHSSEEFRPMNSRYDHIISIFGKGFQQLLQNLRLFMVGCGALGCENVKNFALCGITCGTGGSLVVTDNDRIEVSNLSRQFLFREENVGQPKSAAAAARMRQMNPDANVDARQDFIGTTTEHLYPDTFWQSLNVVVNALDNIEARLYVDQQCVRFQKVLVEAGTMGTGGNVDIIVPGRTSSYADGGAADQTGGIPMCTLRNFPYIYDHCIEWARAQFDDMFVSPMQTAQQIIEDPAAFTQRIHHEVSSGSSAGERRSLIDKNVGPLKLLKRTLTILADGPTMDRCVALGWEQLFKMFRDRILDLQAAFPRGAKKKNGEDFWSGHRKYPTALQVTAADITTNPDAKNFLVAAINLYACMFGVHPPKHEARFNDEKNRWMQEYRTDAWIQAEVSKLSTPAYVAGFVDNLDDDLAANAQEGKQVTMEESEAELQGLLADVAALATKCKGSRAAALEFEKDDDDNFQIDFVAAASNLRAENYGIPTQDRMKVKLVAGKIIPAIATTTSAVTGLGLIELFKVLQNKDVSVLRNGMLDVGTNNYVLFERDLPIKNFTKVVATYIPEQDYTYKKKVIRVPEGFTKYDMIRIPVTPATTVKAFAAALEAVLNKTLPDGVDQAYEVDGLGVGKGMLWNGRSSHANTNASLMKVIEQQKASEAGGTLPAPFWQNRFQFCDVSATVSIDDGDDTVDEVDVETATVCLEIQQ
Kind of assay: Leishmania donovani Ubiquitin Activating Enzyme (LdE1). Type of assay: functional. The settings on record: 30 µM.

Assay [3] deals with AMP-activated protein kinase, AMPK (Homo sapiens) (UniProt P54646+O43741+P54619+Q9UGJ0+Q9Y478+Q13131+Q9UGI9). The assay is described as follows: AMP-dependent Kinase enzyme assay. An in vitro enzyme assay that detects ADP turnover that is directly proportional to AMPK activity. This uses naive AMPK that is activated during the assay with MK-8722. The class given is functional. The settings on record: 30 µM.

In assay [4] the target is Sialic acid-binding Ig-like lectin 9 (Homo sapiens) (UniProt Q9Y336). The assay is described as follows: Hs-Siglec9 ALPHAscreen SOP 20170721. Particulars: 10 µM. (In general: In Alpha technology, singlet oxygen from a donor bead excites a nearby acceptor bead.)
Sequence of Sialic acid-binding Ig-like lectin 9 (Homo sapiens) (Q9Y336 whole entry): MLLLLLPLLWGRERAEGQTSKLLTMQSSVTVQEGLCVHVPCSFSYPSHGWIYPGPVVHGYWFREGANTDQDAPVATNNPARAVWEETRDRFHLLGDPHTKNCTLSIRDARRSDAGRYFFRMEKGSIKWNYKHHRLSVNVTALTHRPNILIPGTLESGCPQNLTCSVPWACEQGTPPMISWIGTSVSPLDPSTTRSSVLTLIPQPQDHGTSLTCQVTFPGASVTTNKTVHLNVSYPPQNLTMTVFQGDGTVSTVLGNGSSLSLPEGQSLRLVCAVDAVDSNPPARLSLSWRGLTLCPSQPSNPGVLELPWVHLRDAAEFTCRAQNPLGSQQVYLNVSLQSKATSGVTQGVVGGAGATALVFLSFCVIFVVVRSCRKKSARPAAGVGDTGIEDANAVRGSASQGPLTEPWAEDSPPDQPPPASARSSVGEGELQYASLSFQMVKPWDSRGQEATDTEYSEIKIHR
In the next assay the test system is Trypanosoma cruzi. Kind of assay: Trypanosoma cruzi phosphomannomutase and mannose-1-phosphate guanylyltransferase assay. Type of assay: functional. The settings on record: 10 µM.
Assay [5] concerns the target T2, Arginase-2, mitochondrial (Homo sapiens) (UniProt P78540).
T2 sequence (whole entry): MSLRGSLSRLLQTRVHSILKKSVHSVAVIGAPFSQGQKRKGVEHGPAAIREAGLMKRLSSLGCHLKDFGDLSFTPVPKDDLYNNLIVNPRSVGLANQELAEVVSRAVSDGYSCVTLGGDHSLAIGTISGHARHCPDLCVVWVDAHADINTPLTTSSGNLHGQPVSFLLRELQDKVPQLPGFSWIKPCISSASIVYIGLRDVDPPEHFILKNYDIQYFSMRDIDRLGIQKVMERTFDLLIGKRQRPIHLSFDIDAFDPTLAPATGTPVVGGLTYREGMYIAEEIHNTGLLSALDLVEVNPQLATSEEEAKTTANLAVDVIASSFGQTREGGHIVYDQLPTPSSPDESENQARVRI
The assay is described as follows: in vitro enzyme assay to detect the production of urea directly proportional to the activity of Arginase II. Further: in the data most compounds retested in dose-response had high values. The class given is functional. The settings on record: 33.3 µM.

In assay [6] the target is T3, Proteasome subunit beta (Trypanosoma cruzi) (UniProt O96673).
T3 sequence (whole entry): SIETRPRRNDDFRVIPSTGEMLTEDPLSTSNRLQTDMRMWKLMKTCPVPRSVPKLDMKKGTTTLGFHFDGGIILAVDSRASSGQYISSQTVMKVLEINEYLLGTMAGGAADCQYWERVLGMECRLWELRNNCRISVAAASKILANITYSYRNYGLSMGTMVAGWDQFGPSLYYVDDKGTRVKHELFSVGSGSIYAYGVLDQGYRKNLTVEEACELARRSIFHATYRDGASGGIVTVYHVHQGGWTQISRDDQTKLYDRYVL
Kind of assay: Trypanosoma cruzi proteasome chymotrypsin-like activity (TcProtChymo) assay. Further: in the data most compounds retested in dose-response had high values. Type of assay: functional. Particulars: 9.37 µM.

For another assay, the species on record is Homo sapiens. Kind of assay: To identify inhibition of the IFN signalling (Jak-Stat) pathway via expression of an eGFP reporter gene under the control of an IFN-stimulated response element (ISRE) containing MxA promoter. The class given is functional. Particulars: 30 µM.
Assay [7] has as its target T4, Tyrosyl-tRNA synthetase, putative (Trypanosoma cruzi (strain CL Brener)) (UniProt Q4DSP6).
T4 sequence (whole entry): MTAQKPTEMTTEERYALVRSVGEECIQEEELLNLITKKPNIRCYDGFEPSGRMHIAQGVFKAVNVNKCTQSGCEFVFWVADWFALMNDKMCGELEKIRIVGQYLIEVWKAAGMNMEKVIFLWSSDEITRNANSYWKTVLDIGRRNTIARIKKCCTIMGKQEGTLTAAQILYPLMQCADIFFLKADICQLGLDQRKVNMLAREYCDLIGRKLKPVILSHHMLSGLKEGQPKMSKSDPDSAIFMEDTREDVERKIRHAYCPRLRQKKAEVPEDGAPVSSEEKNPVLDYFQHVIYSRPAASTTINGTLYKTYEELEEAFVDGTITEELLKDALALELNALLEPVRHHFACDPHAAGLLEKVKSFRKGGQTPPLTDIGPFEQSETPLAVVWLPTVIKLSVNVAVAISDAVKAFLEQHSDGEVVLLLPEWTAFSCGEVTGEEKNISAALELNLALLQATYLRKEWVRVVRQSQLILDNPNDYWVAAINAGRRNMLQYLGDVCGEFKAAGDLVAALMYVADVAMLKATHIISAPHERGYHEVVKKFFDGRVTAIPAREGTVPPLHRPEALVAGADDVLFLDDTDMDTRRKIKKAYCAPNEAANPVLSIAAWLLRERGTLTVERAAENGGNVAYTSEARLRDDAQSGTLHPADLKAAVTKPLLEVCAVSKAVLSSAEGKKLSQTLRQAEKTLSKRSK
Kind of assay: Trypanosoma cruzi tyrosyl tRNA synthetase (TcYRS) _High Tyrosine SOP. Further: in the data most compounds retested in dose-response had high values. Type of assay: functional. Particulars: 30 µM.

The target in assay [8] is T4, Tyrosyl-tRNA synthetase, putative (Trypanosoma cruzi (strain CL Brener)). Kind of assay: Trypanosoma cruzi tyrosyl tRNA synthetase (TcYRS) SOP. Type of assay: functional. Particulars: 30 µM.
For assay [9], the target named is Chromo domain-containing protein 1 (Saccharomyces cerevisiae (strain ATCC 204508 / S288c) (Baker's yeast)) (UniProt P32657). Kind of assay: ScCHD-1 Enzyme Inhibition Assay. Further: in the data most compounds retested in dose-response had high values. Type of assay: functional. Particulars: 30 µM.
Sequence of Chromo domain-containing protein 1 (Saccharomyces cerevisiae (strain ATCC 204508 / S288c) (Baker's yeast)) (P32657 whole entry, the tested form may be a part): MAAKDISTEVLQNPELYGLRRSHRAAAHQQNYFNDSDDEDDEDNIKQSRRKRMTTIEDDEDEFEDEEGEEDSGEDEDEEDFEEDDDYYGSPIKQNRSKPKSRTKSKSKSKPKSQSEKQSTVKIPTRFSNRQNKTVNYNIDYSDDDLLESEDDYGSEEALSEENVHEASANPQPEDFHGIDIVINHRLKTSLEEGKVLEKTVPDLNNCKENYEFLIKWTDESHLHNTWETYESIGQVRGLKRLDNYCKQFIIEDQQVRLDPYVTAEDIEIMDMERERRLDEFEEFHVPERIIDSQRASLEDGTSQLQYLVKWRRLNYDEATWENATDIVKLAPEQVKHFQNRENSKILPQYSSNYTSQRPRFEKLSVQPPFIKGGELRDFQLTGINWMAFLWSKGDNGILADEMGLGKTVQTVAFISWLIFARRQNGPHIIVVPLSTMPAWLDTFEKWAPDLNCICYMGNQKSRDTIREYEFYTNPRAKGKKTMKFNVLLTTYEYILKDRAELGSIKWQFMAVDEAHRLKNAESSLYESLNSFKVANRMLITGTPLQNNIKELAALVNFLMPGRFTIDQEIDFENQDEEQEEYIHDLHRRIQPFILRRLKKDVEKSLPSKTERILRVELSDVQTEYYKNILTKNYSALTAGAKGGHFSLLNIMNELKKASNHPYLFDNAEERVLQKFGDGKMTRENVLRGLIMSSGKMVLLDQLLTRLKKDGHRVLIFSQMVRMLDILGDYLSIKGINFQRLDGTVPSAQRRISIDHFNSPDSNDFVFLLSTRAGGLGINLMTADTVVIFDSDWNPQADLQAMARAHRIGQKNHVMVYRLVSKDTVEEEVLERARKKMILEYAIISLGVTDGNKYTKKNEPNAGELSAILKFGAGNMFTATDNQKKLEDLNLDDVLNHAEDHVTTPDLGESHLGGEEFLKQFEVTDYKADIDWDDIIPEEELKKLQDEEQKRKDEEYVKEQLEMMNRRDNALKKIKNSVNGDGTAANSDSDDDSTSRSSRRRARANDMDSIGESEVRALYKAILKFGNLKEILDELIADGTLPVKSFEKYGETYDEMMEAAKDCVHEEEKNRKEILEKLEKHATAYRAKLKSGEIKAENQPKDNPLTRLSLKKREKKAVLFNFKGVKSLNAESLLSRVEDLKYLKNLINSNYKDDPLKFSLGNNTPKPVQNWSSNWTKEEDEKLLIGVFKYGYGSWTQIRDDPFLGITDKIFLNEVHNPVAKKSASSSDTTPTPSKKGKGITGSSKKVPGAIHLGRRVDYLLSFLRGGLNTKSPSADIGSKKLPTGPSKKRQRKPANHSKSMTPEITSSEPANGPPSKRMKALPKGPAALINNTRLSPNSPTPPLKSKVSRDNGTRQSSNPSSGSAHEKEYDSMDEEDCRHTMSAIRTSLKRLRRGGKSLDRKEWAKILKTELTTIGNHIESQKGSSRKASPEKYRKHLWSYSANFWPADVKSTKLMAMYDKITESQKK

SMILES strings stand for the structures. For some of these results: Potency and affinity values are given separately.

Sequence of Protein translocase subunit SecA (Escherichia coli (strain K12)) (P10408 whole entry): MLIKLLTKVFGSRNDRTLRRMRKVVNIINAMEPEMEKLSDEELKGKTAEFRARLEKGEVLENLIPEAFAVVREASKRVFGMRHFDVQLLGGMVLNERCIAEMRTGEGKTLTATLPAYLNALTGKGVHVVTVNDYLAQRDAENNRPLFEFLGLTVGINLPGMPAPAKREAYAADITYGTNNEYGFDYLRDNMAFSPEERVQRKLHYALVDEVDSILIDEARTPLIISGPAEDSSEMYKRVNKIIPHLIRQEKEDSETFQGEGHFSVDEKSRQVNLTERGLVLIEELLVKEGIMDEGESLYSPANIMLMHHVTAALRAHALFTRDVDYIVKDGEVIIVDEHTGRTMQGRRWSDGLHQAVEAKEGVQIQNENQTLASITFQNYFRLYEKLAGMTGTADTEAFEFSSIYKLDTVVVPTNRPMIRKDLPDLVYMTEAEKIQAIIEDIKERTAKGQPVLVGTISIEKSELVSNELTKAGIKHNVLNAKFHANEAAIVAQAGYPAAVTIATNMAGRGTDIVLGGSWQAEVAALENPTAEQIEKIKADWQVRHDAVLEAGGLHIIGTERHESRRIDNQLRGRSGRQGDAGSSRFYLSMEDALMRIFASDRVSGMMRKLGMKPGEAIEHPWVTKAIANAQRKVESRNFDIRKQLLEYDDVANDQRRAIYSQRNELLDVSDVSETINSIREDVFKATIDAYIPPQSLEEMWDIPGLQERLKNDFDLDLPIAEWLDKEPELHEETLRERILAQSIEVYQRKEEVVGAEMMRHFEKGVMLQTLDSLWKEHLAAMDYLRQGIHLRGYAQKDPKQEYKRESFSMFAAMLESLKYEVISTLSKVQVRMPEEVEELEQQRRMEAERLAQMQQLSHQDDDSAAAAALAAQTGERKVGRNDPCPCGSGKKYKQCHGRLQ

As to `COc1ccc(CN2CC[C@H]3[C@H]2CCN3C(=O)c2cnn(C)c2)cc1`, the Percent Effect in assay [1] is -0.777%; in assay [2], 13.5%; in assay [3], 4.48%; in assay [4], -12.3%; with Trypanosoma cruzi, -3.23%; in assay [5] it was 2.87%. Further, the Percent Effect is 12.2% in assay [6]; 9.65% in the assay listed under Homo sapiens; 1.08% in assay [7]; 7.69% in [8]; -5.75% in assay [9].
As to `Cc1nc(CN2CCCN(CCOc3cccc(C#N)c3)CC2)no1`, the Percent Effect in assay [1] was -0.969%; in [2], 13.2%; in assay [3], -4.74%; in assay [4], -2.13%; in the assay with Trypanosoma cruzi it was -7.38%; in assay [5], 3.24%. Besides, the Percent Effect was 16.3% in assay [6]; 7.6% in the assay filed under Homo sapiens; 6.4% in assay [7]; 11.1% in [8]; -9.28% in [9].
`c1ccc2c(N3CCCCC3Cn3cncn3)ncnc2c1` (stereo not drawn): the Percent Effect in [1] was -4.99%; in assay [2], 2.67%; in assay [3], -0.541%; in assay [4], 0.114%; with Trypanosoma cruzi, -0.876%; in [5] it was 3.12%. Besides, the Percent Effect is 8.54% in assay [6]; 16.2% in the assay filed under Homo sapiens; 2.73% in [7]; 6.17% in assay [8]; -6.35% in [9].
For the compound `CC(C)c1nc(CN(C)C2CCN(Cc3nc(C4CC4)no3)C2)no1` (stereo not drawn), the Percent Effect in [1] was 4.92%; in assay [2], 11%; in assay [3], -9.72%; in assay [4] it was 4.44%; in the assay on Trypanosoma cruzi it was -8.42%; in assay [5], 1.36%. Further, the Percent Effect is 18.8% in [6]; 22.3% in the assay filed under Homo sapiens; 3.23% in assay [7]; 10% in [8]; -6.06% in assay [9].
`COc1cccc(CNc2c(C)cnc3c2c(=O)n(C)c(=O)n3C)c1`: the Percent Effect in assay [1] was -2.5%; in assay [2] it was 16.4%; in assay [3], -3.93%; in assay [4], -14.8%; in the assay on Trypanosoma cruzi, 2.35%; in [5], 0.909%. The Percent Effect was 15.4% in assay [6]; 21.6% in the assay filed under Homo sapiens; 3.23% in assay [7]; 20% in [8]; -6.85% in assay [9].
Regarding `O=C(NCN1CCc2ccccc2C1)c1cnccn1`, the Percent Effect was -0.536% in assay [1]; 2.7% in assay [2]; -2.81% in assay [3]; -3.19% in [4]; -7.33% in the assay with Trypanosoma cruzi; 2.73% in [5]. The Percent Effect in assay [6] is 10.4%; in the assay listed under Homo sapiens it was 0.709%; in assay [7] it was 1.07%; in [8], 6.17%; in [9] it was -6.84%.
`Cc1ccc(Cn2ccc(NS(C)(=O)=O)n2)cc1`: the Percent Effect in assay [1] is -6.83%; in assay [2], 5.2%; in assay [3], -4.69%; in assay [4], -0.383%; in the assay on Trypanosoma cruzi, -2.46%; in assay [5] it was -5.52%. Moreover, the Percent Effect in [6] was 9.32%; in the assay listed under Homo sapiens, -2.78%; in [7], 3.23%; in assay [8], 13.6%; in assay [9] it was 1.11%.
For `O=C(c1cn(-c2cc(N3CCSCC3)ncn2)cn1)N1CCSCC1`, the Percent Effect is -2.69% in assay [1]; 8.22% in assay [2]; -3.54% in assay [3]; -3.87% in [4]; 6.27% in the assay on Trypanosoma cruzi; -1.82% in assay [5]. Also, the Percent Effect in [6] is 24%; in the assay filed under Homo sapiens it was -3.38%; in assay [7] it was 7.53%; in [8], 15%; in assay [9], -3.99%.

The record behind these values is ChEMBL document CHEMBL3988442, “University of Dundee, Small-Polar-MMV Screening Library” (2021).
